Bioassay records deposited in PubChem by The Scripps Research Institute Molecular Screening Center.
The list is not random: actives were taken first. Their share in the collection is about 4.8%.
hgDAF-12 ag: H. glycines DAF-12 receptor agonists, primary screen, cell-based, luminescence, HEK293, GAL4 fusion, UAS-luciferase; Nuclear hormone receptor DAF-12 (Heterodera glycines), GAL4 fusion; HEK293 GAL4-hgDAF12 UAS-luciferase reporter, agonist luminescence; normalized to butyrate control; activation, % at 6.8 µM; actives 1.8% (n = 370,000); AID 687014, 2013;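 active means activation above a cutoff set at the mean of all screened compounds plus 3 SD, cut at about 10% in these data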;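 further: 0% = DMSO wells and 100% = sodium butyrate wells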
SMARCA2 activ: SMARCA2 (BRM) function activators, primary screen, cell-based, luminescence, high throughput; MG213 cells, MMTV-luciferase reporter, dexamethasone, overnight; activation, % at 9.1 µM; actives 1% (n = 370,000); in the data active means activation above about 7.8%;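 further: 0% = vehicle wells and 100% = reference activator wells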
DAX1 inh-1: DAX1 (NR0B1) inhibitors on StAR promoter, primary screen, cell-based, luminescence, SF-1 (NR5A1), full-length DAX-1 | HEK293T StAR-luciferase reporter, SF-1/DAX-1 repression relief | inhibition, % at 6.8 µM | actives 1.1% (n = 370,000);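 active means inhibition above the mean over all tested compounds plus 3 SD, cut at about 3.6% in these data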;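 further: 0% = DAX-1 cells with DMSO and 100% = cells lacking DAX-1 with DMSO; higher inhibition means more luminescence from relief of DAX-1 repression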
DAX1 inh-2: DAX1 (NR0B1) inhibitors, primary screen, cell-based, HEK293, Gal4-DAX1, luciferase luminescence. inhibition, % at 6.75 µM. Nuclear receptor subfamily 0 group B member 1 (Homo sapiens), P51843. AID 504766, 2011. actives 0.99% (n = 340,000). HEK293 Gal4-DAX1 luciferase reporter;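 active means inhibition above the mean over all tested compounds plus 3 SD, cut at about 4.2% in these data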;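 further: 0% = DAX1-transfected cells with DMSO and 100% = empty-vector control cells with DMSO; inhibition shows as a rise in luminescence from relieved DAX1 repression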
Target sequence (P51843 207-470 limits assumed): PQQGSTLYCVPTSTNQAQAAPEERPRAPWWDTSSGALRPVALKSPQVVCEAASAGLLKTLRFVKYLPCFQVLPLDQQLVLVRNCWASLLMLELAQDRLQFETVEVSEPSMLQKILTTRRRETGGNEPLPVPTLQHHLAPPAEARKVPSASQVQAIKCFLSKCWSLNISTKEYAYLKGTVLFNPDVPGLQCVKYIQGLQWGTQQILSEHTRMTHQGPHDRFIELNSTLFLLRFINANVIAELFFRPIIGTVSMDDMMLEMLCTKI
ssDAF-12 act: S. stercoralis DAF-12 nuclear receptor activators, primary screen, cell-based, luminescence, HEK293, GRIP1 co-expression, lit1-tk-luc | HEK293 ssDAF-12/GRIP1 lit1-tk-luc reporter; % of 3 µM dafachronic acid response | actives 1% (n = 370,000) | activation, % at 6.8 µM | AID 652126, 2013 | Nuclear hormone receptor DAF-12 (Strongyloides stercoralis);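 active means activation above the mean over all tested compounds plus 3 SD, cut at about 0.9% in these data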;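 further: 0% = DMSO-only wells and 100% = 3 µM delta7-dafachronic acid wells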
hcDAF12 agonist: H. contortus DAF-12 nuclear receptor activators, primary screen, cell-based, luminescence, HEK293, lit1-tk-luc reporter; HEK293 hcDAF-12 lit1-tk-luc reporter; 0% DMSO, 100% Δ7-dafachronic acid; activation, % at 6.8 µM; actives 1.4% (n = 370,000); AID 652067, 2013;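 active means activation above the mean of all tested compounds plus 3 SD, cut at about 5.5% in these data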;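 further: 100% = response to 3 µM Δ7-dafachronic acid high control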
DAX1 conf: DAX1 (NR0B1) inhibitors relieving SF-1 repression, confirmation, cell-based, luminescence, HEK293T, full-length DAX-1, SF-1 activated StAR promoter. shares compounds with DAX1 inh-1. HEK293T StAR-promoter luciferase reporter, SF-1/DAX-1 repression. inhibition, % at 6.8 µM. actives 87% (n = 2,400). AID 652134, 2013;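 active means inhibition above the average of every tested compound plus 3 SD, cut at about 3.8% in these data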;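 further: 0% = DAX-1 cells with DMSO and 100% = no DAX-1 control cells with DMSO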
SF1 AF2mut Luc: StAR reporter signal changes without DAX1, counter-screen for DAX1 inhibitor project, cell-based, luminescence, AF-2 mutant SF-1, transactivation. shares compounds with DAX1 inh-1. HEK293 StAR-luciferase, SF-1 AF2 mutant. inhibition, % at 6.8 µM. actives 78% (n = 2,400);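 active means inhibition above the mean of all tested compounds plus 3 SD, cut at about 3% in these data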;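 further: 0% = DAX-1 transfected cells with DMSO and 100% = cells without DAX-1 with DMSO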
LXRb hcDAF ctr: LXR agonists, Gal4 luciferase reporter, confirmation, counter-screen for hcDAF-12 agonist project, cell-based, luminescence, HEK293, H. contortus campaign; 3,400 tested, under 10 active; activation, % at 6.8 µM; shares compounds with hcDAF12 agonist; AID 743027, 2013; HEK293 Gal4-LXR tk-luc reporter, 24 h; normalized: DMSO 0%, positive control 100%;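 active means mean percent activation of the reporter above a cutoff set as the average over tested compounds plus their standard deviation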
hcDAF12 ag: H. contortus DAF-12 receptor agonists, confirmation, cell-based, luminescence, HEK293, lit1-tk-luc, triplicate. shares compounds with hcDAF12 agonist. HEK293 hcDAF-12 lit1-tk-luc reporter; % of Δ7-dafachronic acid response. activation, % at 6.8 µM. actives 61% (n = 3,400). AID 743032, 2013;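 active means mean activation across triplicate tests above the threshold derived from the earlier primary screen, cut at about 5.5% in these data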;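 further: 0% = DMSO only wells and 100% = 3 µM Δ7-dafachronic acid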
hgDAF12 ag: H. glycines DAF-12 receptor agonists, confirmation, cell-based, luminescence, HEK293, GAL4-LBD fusion. shares compounds with hgDAF-12 ag. HEK293 GAL4-hgDAF12 luciferase reporter, agonist mode; percent of butyrate response. activation, % at 6.8 µM. actives 80% (n = 3,300). AID 743050, 2013;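 active means mean activation over triplicate wells above the hit cutoff derived from the earlier primary screen, cut at about 11% in these data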;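 further: 0% = DMSO low control and 100% = 2 mM sodium butyrate high control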
LXR ag 2: LXR agonists, Gal4 luciferase reporter, confirmation, counter-screen for hgDAF-12 agonist project, cell-based, luminescence, HEK293, H. glycines campaign; shares compounds with hgDAF-12 ag; 24 h; activation, % at 6.8 µM; 3,300 tested, under 10 active;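 active means mean activation of the triplicate above a set limit carried over from the primary screen, none filed active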
Starred values were filed as active, the others as inactive.

Screening O=C(/C=C/c1ccc(Cl)cc1)Nc1nccs1 returned hgDAF-12 ag 24.0*, SMARCA2 activ 1.6, DAX1 inh-1 11.1*, DAX1 inh-2 0.5, ssDAF-12 act 0.8, hcDAF12 agonist 8.6*, DAX1 conf 18.1*, SF1 AF2mut Luc 10.4*, LXRb hcDAF ctr 1.8, hcDAF12 ag 7.7*, hgDAF12 ag 20.4* and LXR ag 2 1.4.
Screening O=C(Nc1nc2ccc(Cl)cc2s1)c1cccc(N2C(=O)CCC2=O)c1 returned hgDAF-12 ag 13.6*, SMARCA2 activ 0.6, DAX1 inh-1 5.0*, DAX1 inh-2 1.0, ssDAF-12 act 0.4, hcDAF12 agonist 5.5, DAX1 conf 7.6*, SF1 AF2mut Luc 4.1*, hgDAF12 ag 10.3 and LXR ag 2 0.4.
O=C(/C=C/c1cccc(F)c1)N1CCc2ccccc21 was read as hgDAF-12 ag 23.7*, SMARCA2 activ 3.8, DAX1 inh-1 5.6*, DAX1 inh-2 3.4, ssDAF-12 act 2.2*, hcDAF12 agonist 14.2*, DAX1 conf 15.0*, SF1 AF2mut Luc 8.4*, LXRb hcDAF ctr 1.9, hcDAF12 ag 13.4*, hgDAF12 ag 21.8* and LXR ag 2 1.4.
Screening Cc1cc(C(=O)CN2C(=O)NC3(CCCCC3C)C2=O)c(C)n1Cc1cccs1 (stereo unspecified) returned hgDAF-12 ag 15.3*, SMARCA2 activ 2.3, DAX1 inh-1 5.0*, DAX1 inh-2 1.1, ssDAF-12 act -0.1, hcDAF12 agonist 4.4, DAX1 conf 9.6*, SF1 AF2mut Luc 5.5*, hgDAF12 ag 10.4* and LXR ag 2 0.5.
`Oc1ccc(-c2nccc(-c3ccc(Br)cc3)n2)cc1` gave hgDAF-12 ag 1.6, SMARCA2 activ 0.2, DAX1 inh-1 0.4, DAX1 inh-2 0.7, ssDAF-12 act -1.0 and hcDAF12 agonist -2.2.
